These results are taken from ChEMBL document CHEMBL3988442, “University of Dundee, Small-Polar-MMV Screening Library” (2021).

For some of these results: Entries with a potency or affinity are not part of this list.

Holding throughout (parameters): scale not given: direction of the effect not stated beside the values
The target of assay [1] is Protein translocase subunit SecA (Escherichia coli (strain K12)) (UniProt P10408). As to the kind of experiment: Assay to Identify E. coli SecA ATPase Inhibitors. The following applies: 30 µM. In kind it is functional.
Chain of Protein translocase subunit SecA (Escherichia coli (strain K12)) (P10408 whole entry): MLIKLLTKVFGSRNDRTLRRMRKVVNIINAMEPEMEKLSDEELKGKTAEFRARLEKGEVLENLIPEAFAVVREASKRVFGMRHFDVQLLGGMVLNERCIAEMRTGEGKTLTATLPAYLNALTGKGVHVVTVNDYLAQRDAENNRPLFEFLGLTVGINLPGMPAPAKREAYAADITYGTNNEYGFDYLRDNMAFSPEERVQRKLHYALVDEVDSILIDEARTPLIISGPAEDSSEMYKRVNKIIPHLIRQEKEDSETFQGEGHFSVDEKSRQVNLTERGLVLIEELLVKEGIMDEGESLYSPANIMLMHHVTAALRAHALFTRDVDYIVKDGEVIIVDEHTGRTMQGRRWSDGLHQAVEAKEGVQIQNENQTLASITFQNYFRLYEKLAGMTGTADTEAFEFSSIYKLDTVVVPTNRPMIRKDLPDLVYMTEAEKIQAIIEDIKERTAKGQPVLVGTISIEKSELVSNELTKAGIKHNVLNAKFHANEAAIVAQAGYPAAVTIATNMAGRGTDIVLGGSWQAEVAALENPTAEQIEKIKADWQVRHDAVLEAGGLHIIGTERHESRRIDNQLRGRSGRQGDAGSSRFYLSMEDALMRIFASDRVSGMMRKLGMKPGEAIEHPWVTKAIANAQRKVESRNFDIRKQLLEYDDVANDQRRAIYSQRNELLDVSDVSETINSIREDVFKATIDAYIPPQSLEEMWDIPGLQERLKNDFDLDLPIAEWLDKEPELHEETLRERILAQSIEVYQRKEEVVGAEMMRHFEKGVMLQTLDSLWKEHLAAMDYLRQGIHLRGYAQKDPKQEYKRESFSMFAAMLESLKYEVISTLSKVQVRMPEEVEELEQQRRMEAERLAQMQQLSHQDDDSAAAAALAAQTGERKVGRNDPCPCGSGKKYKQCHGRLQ
Assay [2] deals with T1, Ubiquitin-activating enzyme e1, putative (Leishmania donovani (strain BPK282A1)) (UniProt E9BSI1).
T1 sequence (whole entry): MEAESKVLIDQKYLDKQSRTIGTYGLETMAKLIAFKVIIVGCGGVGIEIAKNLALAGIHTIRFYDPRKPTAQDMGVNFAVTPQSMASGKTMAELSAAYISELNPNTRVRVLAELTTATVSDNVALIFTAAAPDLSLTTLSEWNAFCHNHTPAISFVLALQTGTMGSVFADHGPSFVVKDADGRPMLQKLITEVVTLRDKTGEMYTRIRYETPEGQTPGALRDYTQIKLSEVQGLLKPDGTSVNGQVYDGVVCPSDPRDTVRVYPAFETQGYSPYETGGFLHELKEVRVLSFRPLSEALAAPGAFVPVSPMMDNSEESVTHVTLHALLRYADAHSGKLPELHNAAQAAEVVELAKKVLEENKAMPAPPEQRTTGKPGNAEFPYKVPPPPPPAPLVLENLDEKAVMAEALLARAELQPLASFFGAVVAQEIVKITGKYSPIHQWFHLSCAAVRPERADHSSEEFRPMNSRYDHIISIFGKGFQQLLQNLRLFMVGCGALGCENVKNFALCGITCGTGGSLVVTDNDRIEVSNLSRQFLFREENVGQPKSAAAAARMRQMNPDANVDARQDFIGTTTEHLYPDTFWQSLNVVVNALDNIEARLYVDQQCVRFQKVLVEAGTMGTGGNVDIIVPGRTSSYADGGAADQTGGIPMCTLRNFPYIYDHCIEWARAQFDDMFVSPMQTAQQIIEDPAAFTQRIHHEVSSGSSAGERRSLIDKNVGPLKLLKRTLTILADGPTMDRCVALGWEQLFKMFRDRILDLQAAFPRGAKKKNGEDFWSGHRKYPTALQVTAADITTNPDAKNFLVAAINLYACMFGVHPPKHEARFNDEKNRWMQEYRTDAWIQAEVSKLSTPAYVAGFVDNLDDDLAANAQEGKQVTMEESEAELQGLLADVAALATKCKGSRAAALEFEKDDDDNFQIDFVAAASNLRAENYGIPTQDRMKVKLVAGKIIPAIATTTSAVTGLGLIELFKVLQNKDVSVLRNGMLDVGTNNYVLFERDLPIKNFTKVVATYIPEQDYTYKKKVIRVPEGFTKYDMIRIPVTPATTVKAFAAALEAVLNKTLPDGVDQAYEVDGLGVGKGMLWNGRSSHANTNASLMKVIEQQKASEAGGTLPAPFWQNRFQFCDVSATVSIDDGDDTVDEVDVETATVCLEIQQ
As to the kind of experiment: Leishmania donovani Ubiquitin Activating Enzyme (LdE1). It counts as functional. The following applies: 30 µM.

Assay [3] deals with Sialic acid-binding Ig-like lectin 9 (Homo sapiens) (UniProt Q9Y336). As to the kind of experiment: Hs-Siglec9 ALPHAscreen SOP 20170721. To be noted: 10 µM. In general terms: Bead proximity is the source of the signal in Alpha formats.
Chain of Sialic acid-binding Ig-like lectin 9 (Homo sapiens) (Q9Y336 whole entry): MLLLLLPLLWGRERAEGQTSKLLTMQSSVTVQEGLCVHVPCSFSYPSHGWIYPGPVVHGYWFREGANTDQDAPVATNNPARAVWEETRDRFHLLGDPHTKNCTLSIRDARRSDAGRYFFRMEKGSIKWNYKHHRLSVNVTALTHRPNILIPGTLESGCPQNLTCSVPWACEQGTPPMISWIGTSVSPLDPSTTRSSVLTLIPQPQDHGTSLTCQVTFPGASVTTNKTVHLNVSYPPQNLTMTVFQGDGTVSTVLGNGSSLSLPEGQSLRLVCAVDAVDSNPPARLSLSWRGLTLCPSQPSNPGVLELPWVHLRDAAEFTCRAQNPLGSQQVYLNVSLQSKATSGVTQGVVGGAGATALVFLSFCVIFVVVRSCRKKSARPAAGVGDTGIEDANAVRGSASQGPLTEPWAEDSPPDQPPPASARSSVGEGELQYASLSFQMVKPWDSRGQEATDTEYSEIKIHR
Another assay has as its system Trypanosoma cruzi. In words: Trypanosoma cruzi phosphomannomutase and mannose-1-phosphate guanylyltransferase assay. It counts as functional. To be noted: 10 µM.
In assay [4] the target is T2, Arginase-2, mitochondrial (Homo sapiens) (UniProt P78540).
T2 sequence (whole entry): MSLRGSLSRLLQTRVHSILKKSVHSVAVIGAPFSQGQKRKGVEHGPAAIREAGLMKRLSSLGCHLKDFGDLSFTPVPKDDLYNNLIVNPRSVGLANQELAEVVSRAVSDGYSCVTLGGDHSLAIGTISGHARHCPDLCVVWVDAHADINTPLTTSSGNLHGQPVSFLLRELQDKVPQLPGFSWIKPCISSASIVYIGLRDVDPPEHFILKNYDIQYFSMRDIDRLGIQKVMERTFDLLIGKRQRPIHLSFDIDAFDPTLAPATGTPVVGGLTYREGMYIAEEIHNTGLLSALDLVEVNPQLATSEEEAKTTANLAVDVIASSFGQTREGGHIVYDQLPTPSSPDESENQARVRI
As to the kind of experiment: in vitro enzyme assay to detect the production of urea directly proportional to the activity of Arginase II. Note: in the data most compounds retested in dose-response had high values. It counts as functional. To be noted: 33.3 µM.

Assay [5] deals with T3, Proteasome subunit beta (Trypanosoma cruzi) (UniProt O96673).
T3 sequence (whole entry): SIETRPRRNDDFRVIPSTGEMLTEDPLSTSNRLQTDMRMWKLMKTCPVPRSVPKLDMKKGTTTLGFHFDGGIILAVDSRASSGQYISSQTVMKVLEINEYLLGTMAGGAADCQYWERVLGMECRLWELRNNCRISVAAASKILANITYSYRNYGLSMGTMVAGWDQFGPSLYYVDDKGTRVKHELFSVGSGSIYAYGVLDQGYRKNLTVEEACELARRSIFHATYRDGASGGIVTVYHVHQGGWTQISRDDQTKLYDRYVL
In words: Trypanosoma cruzi proteasome chymotrypsin-like activity (TcProtChymo) assay. Note: in the data most compounds retested in dose-response had high values. In kind it is functional. The following applies: 9.37 µM.

A further assay is filed under the species Homo sapiens. As to the kind of experiment: To identify inhibition of the IFN signalling (Jak-Stat) pathway via expression of an eGFP reporter gene under the control of an IFN-stimulated response element (ISRE) containing MxA promoter. In kind it is functional. To be noted: 30 µM. For orientation: In a reporter assay the amount or activity of a reporter protein is the signal.

Assay [6] has as its target T4, Tyrosyl-tRNA synthetase, putative (Trypanosoma cruzi (strain CL Brener)) (UniProt Q4DSP6).
T4 sequence (whole entry): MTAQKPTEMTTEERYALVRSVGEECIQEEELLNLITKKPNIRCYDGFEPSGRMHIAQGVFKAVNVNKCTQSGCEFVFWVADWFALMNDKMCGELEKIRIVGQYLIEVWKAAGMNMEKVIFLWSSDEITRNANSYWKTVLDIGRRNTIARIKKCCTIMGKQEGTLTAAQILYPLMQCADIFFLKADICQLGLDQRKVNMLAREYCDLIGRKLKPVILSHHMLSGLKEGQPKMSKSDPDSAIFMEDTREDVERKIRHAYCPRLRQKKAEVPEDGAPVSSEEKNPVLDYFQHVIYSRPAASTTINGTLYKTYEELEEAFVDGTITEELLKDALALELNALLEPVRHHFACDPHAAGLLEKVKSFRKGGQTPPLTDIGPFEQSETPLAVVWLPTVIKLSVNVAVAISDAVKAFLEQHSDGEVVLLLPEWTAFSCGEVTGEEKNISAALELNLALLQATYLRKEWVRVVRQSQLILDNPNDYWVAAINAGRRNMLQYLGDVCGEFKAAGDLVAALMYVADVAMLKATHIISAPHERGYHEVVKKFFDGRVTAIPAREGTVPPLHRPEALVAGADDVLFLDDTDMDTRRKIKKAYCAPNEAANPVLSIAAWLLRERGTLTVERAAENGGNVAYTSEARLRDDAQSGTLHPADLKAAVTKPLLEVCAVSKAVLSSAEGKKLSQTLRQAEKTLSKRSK
In words: Trypanosoma cruzi tyrosyl tRNA synthetase (TcYRS) _High Tyrosine SOP. Note: in the data most compounds retested in dose-response had high values. To be noted: 30 µM. In kind it is functional.

In assay [7] the target is T4, Tyrosyl-tRNA synthetase, putative (Trypanosoma cruzi (strain CL Brener)). As to the kind of experiment: Trypanosoma cruzi tyrosyl tRNA synthetase (TcYRS) SOP. The following applies: 30 µM. It counts as functional.
Assay [8] addresses Chromo domain-containing protein 1 (Saccharomyces cerevisiae (strain ATCC 204508 / S288c) (Baker's yeast)) (UniProt P32657). As to the kind of experiment: ScCHD-1 Enzyme Inhibition Assay. Note: in the data most compounds retested in dose-response had high values. In kind it is functional. The following applies: 30 µM.

Chain of Chromo domain-containing protein 1 (Saccharomyces cerevisiae (strain ATCC 204508 / S288c) (Baker's yeast)) (P32657 whole entry, the tested form may be a part): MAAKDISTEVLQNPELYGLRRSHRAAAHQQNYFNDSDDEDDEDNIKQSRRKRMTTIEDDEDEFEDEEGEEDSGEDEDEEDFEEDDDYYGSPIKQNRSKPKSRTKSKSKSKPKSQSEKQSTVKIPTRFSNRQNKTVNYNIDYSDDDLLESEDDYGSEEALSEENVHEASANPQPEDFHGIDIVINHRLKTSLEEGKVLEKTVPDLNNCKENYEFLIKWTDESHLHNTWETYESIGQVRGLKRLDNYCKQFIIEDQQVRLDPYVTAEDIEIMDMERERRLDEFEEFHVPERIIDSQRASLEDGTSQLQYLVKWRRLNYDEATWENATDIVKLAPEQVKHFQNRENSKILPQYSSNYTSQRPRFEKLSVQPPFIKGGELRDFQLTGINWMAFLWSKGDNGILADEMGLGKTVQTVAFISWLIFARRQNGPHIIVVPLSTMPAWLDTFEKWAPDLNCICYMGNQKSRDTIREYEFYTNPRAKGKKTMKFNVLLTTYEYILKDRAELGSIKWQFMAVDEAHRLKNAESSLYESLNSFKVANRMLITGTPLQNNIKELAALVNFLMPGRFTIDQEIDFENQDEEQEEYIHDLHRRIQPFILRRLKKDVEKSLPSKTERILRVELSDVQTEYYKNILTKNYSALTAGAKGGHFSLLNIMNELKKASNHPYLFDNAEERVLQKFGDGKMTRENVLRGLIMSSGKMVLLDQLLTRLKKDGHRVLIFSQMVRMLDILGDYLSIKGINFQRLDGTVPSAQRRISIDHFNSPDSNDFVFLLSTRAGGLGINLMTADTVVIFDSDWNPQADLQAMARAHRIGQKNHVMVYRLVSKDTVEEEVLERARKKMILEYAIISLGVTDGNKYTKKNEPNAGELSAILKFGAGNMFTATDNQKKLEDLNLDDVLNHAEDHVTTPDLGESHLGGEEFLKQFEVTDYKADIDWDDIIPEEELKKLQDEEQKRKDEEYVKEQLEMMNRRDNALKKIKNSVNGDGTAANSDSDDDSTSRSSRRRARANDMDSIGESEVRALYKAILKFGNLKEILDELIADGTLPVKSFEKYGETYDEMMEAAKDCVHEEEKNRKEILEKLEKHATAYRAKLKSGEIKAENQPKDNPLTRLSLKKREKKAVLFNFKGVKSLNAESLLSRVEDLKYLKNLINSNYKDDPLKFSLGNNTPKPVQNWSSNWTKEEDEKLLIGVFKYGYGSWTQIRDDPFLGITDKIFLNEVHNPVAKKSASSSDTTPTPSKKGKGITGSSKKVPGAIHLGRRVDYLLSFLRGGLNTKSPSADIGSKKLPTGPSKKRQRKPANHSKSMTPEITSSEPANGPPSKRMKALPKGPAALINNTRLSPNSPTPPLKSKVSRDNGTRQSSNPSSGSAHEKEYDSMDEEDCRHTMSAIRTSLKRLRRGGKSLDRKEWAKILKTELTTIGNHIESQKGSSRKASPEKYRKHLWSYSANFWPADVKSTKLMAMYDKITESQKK

For `O=S(=O)(c1ccccc1)N1CCCCC1c1cc[nH]n1` (stereo not given), the Percent Effect is -1.23% in [1]; 9.33% in assay [2]; -5.11% in assay [3]; -6.71% in the assay on Trypanosoma cruzi; -1.77% in [4]; 13.5% in assay [5]. Also, the Percent Effect was 19.2% in the assay filed under Homo sapiens, -3.17% in [6], 0% in assay [7] and -28% in [8].

In the case of `COc1cccc(-n2nnc(C(=O)N3CCCC3)c2C)c1`, the Percent Effect in [1] was -0.683%; in assay [2], 10.3%; in assay [3], -7.88%; with Trypanosoma cruzi it was 2.72%; in assay [4] it was 4.92%; in assay [5] it was 7.25%. Further, the Percent Effect in the assay listed under Homo sapiens was 6.63%; in assay [6] it was 7.18%; in assay [7], 13.2%; in assay [8] it was -3.38%.

For `COCCN1CCN(Cc2cccc(C(N)=O)c2)CC1C` (stereo not given), the Percent Effect in [1] is -2.01%; in [2] it was 29.3%; in assay [3], -8.56%; with Trypanosoma cruzi, 2.81%; in assay [4], -2.66%; in assay [5], 17.6%. Also, the Percent Effect in the assay listed under Homo sapiens was 16.2%; in assay [6], 2.63%; in [7] it was 12.8%; in assay [8], -19.1%.

`O=C1NCc2ccc(NC(=O)C3CCCN3c3nccs3)cc21` (stereo not given): the Percent Effect in [1] is 0.371%; in [2] it was -7.69%; in [3] it was 12.8%; in the assay on Trypanosoma cruzi it was 0.0939%; in assay [4], -1.23%; in assay [5] it was 1.96%. Further, the Percent Effect in the assay listed under Homo sapiens was -7.22%; in assay [6], -0.478%; in assay [7] it was -6.02%; in [8], 105%.

In the case of `Cc1ccc2c(n1)N(Cc1cccnc1)CCN(C(=O)C1CCC1)C2`, the Percent Effect in assay [1] was -1.28%; in [2] it was 6.49%; in assay [3], -4.98%; in the assay with Trypanosoma cruzi, -4.77%; in assay [4], 7.29%; in assay [5], 11.4%. In addition, the Percent Effect in the assay listed under Homo sapiens was 16.9%; in assay [6] it was 4.74%; in assay [7], 7.69%; in assay [8] it was -6.47%.

As to `Cn1cc(-c2nnn3c2COC(CNCc2nccs2)C3)cn1` (stereo not given), the Percent Effect is -3.81% in [1]; 11.7% in assay [2]; 1% in [3]; 4.19% with Trypanosoma cruzi; 10.5% in assay [4]; 11.6% in [5]. The Percent Effect in the assay listed under Homo sapiens was 6.11%; in [6], 5.79%; in [7], 17.9%; in assay [8], 8.68%.

With `COc1ccc(-n2ncc(C(=O)NCC3COC(C)(C)O3)c2N)cc1` (stereo not given), the Percent Effect in [1] is 97.8%; in assay [2], 14.7%; in assay [3], -6.21%; in the assay on Trypanosoma cruzi, -0.592%; in assay [4], 1.33%; in [5], 14.8%. Also, the Percent Effect in the assay filed under Homo sapiens is 15.7%; in assay [6], 1.06%; in [7] it was 5%; in assay [8], -19.9%.

As to `COc1c(C2CCCN2C(=O)c2c[nH]c3ncccc23)c(C)nn1C` (stereo not given), the Percent Effect in assay [1] was -5.03%; in assay [2], 7.79%; in assay [3], 8.63%; in the assay with Trypanosoma cruzi, -5.41%; in [4], 2.25%; in assay [5], 7.02%. Also, the Percent Effect in the assay listed under Homo sapiens is 1.49%; in assay [6] it was 5.88%; in assay [7], 7.06%; in assay [8], -7.9%.

As for `CCc1ccc(O)c(C(=O)NC2CCN(Cc3ccncc3)CC2)c1`, the Percent Effect in assay [1] was -1.01%; in assay [2], 12.8%; in assay [3] it was -9.09%; in the assay on Trypanosoma cruzi it was -4.98%; in assay [4], 1.64%; in [5], 5.55%. Besides, the Percent Effect in the assay filed under Homo sapiens is 44.9%; in assay [6] it was 1.44%; in assay [7], 8.43%; in assay [8], -6.65%.

For the compound `COC[C@@H]1CC[C@H]2[C@H](CCN2S(=O)(=O)c2ccc(OC)cc2)O1`, the Percent Effect in assay [1] is -2.3%; in assay [2] it was -1.3%; in assay [3], 2.46%; in the assay with Trypanosoma cruzi it was -0.876%; in assay [4], -1.62%; in assay [5], 6.09%. In addition, the Percent Effect was -19.4% in the assay listed under Homo sapiens, -1.58% in [6], 5.13% in assay [7] and 1.57% in assay [8].
